PLK1 PBD block – inhibitors of human PLK1 polo-box domain binding. Potency, µM, inactives show max response, negative = inhibition, usual class: inhibitors. 2.8% of 360,000 active. Plk1 PBD binding of FITC phosphopeptide, fluorescence polarization. P53350; also: potency is read from the fitted curve at half-maximal effect; series mostly up to about 57 µM; % is scaled to controls: 0 for no effect and ±100 for the full control effect; nearly all actives have a fitted effect of over 65% in size
Target sequence (P53350 whole entry, looked up, the tested form may be a part): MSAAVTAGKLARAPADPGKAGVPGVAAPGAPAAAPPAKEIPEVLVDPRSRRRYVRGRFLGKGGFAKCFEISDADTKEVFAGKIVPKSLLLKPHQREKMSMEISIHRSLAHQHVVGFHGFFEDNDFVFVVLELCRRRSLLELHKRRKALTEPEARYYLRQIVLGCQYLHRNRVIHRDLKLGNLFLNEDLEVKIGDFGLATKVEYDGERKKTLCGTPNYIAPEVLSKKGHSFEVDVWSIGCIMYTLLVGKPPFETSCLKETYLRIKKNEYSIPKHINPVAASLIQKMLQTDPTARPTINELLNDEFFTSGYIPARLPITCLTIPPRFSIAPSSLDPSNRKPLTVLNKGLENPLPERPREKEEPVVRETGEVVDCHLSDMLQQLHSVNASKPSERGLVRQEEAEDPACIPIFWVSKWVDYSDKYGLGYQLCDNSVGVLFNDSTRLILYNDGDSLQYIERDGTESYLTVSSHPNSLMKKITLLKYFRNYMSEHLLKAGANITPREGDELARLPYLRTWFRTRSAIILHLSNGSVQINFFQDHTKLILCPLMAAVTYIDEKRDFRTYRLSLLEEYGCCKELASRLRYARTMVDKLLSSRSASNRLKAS
VDR inhibitor – inhibitors of human vitamin D receptor; P11473; VDR-SRC2-3 peptide fluorescence polarization, 2 h; Potency, µM, for inactives: max response, negative = inhibition, usual class: inhibitors; 0.93% of 400,000 active; AID 504847; also: potency is read from the fitted curve at half-maximal effect; % is scaled to controls: 0 for no effect and ±100 for the full control effect
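Measured by FP: displacement of SRC2-3 coactivator peptide from VDR by library compounds, following a two-hour ambient incubation.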
Vif-APOBEC3F blk – Vif-A3F binding inhibition. HeLa A3F-eYFP + Vif (tagged APOBEC3F with the HIV-1 protein that degrades it), YFP fluorescence increase. Potency, µM (highest dose often 46.1 µM), for the others: at the top dose activity, negative = active. 0.2% of 390,000 active. AID 602313; also: potency is read from the fitted curve at half-maximal effect; % of control where 0% means no effect; nearly all actives have a fitted effect of over 65% in size
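Fluorescence increase (Ex 488/Em 500-530) after overnight compound treatment at 37 deg C flags inhibition of Vif-driven A3F-eYFP loss in stable HeLa A3F-eYFP/Vif cells seeded overnight beforehand.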
Vif-APOBEC3G blk – blocks the Vif interaction with human APOBEC3G. HeLa A3G-eYFP + Vif (tagged APOBEC3G with the HIV-1 protein that degrades it), YFP fluorescence, overnight. 0.076% of 410,000 active. Q9HC16. Potency, µM (highest dose often 46.1 µM), without a hit: at the highest dose activity, negative = active, most hits filed as inhibitors; also: potency is read from the fitted curve at half-maximal effect; % is scaled to controls: 0 for no effect and ±100 for the full control effect; nearly all actives have a fitted effect of over 60% in size
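HeLa cells stably expressing Vif and C-terminally eYFP-tagged A3G, seeded overnight at 37 deg C, then exposed to compound by pintool overnight at 37 deg C. Rise in yellow fluorescence (Ex 488/Em 500-530, Acumen) marks blocked Vif-driven A3G degradation.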
TSHR antag – blocks TSH signaling through the human TSH receptor; 0.2% of 330,000 active; activity change, negative = inhibition, % at 11.5 µM; TSHR-expressing cells, TSH-stimulated cAMP HTRF, 2 h; stronger effect = lower value; AID 504810;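 active = activity change below a set negative limit, meaning inhibition stronger than a set level, cut at about -70% in these data; inconclusive = activity change between two set negative limits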; also: % is scaled to controls: 0 for no effect and ±100 for the full control effect
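Freshly harvested TSHR cells receive pin-tooled compound, then EC80 TSH at 4nM final. After 2 hours at 37 deg C, antibody in lysis buffer and cAMP-d2 are added; 30 minutes at ambient temperature precede the HTRF read.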
Active calls of the source: *; ? = inconclusive; nt = no result shown; ! = not active in a repeat. Most compounds without a hit are left out; they make up all but 3.1% or so of the library. Unless noted, calls follow the shape of the dose curve; as a rule, active = well fitted curve in the direction sought with a large enough effect; inconclusive = small, poorly fitted or top-dose-only effect, or another doubt; inactive = no such curve, though single readings can be large; an effect the other way counts as inactive or inconclusive.

SMILES	PLK1 PBD block	VDR inhibitor	Vif-APOBEC3F blk	Vif-APOBEC3G blk	TSHR antag
COc1ccc(C=O)cc1CSc1ccccn1	24µM*	4%	-7%	-1%	0
CC(C1CCCC(=O)C1)[N+](=O)[O-] (configuration not stated)	nt	9%	nt	nt	nt
Nc1cccc(-n2nnnc2CN2CCOCC2)c1	11µM*	45µM*	6%	2%	9
CCN(CC)c1ccc(C=Nc2ccc(C)cc2)c(O)c1	-11%	-1%	nt	-4%	-1
CN(C)S(=O)(=O)c1cccc(N=C2NN=C(c3ccccc3)CS2)c1	?	?	-9%	-2%	-11
CC(=Cc1ccccc1)C=C1SC(=S)N(CCCC(=O)Nc2ccc(C(=O)O)cc2)C1=O	24µM*	nt	nt	-8%	nt
CS(=O)(=O)N1CCC2(CCCN(c3cccc(-c4ccccc4)c3)C2)CC1	nt	-18%	nt	nt	nt
CN(C)CCNc1cc(N2CCN(C)CC2)ncn1	nt	nt	nt	1%	nt
CC(=O)Nc1ccc(Oc2cc(NC(C)=O)cc([N+](=O)[O-])c2)cc1	7.5µM*	?	6%	-4%	-7
COc1ccc(-c2csc(Nc3ccc(S(=O)(=O)Nc4cc(C)on4)cc3)n2)cc1	19µM*	-23%	5%	-5%	-23
N#Cc1ccccc1NC(=S)NC(=O)c1cccs1	8.4µM*	-20%	3%	-7%	5
COc1ccc(N2C(=O)c3cc4ccccc4cc3C2=O)cc1	27µM*	?	-3%	-1%	-2
COC(=O)[C@H](COC(C)(C)C)NC(=O)O[C@H]1C(=O)c2cc(OC)ccc2O[C@@H]1c1ccc(OC)c(Br)c1	nt	0%	nt	nt	nt
CCC12CN3CCN(CC(C3)/C1=N\NC(=O)c1ccc(F)cc1)C2	21µM*	?	2%	-4%	-8
COc1ccc(-c2ccc(C3C4C=CCCC4(C)C(=O)N3Cc3ccccc3)c(F)c2)cc1 (configuration not stated)	nt	-24%	nt	2%	nt
Cc1cc(=O)[nH]c(SCC(=O)OCc2ccccc2)c1C#N	21µM*	-23%	3%	-3%	21
Cc1ccc(NC(=O)C2CCN(C(=O)[C@@H]3Cc4ccccc4CN3)CC2)cc1	-14%	9%	-1%	-3%	-1
O=C(O)/C=C/c1ccc(S(=O)(=O)Nc2ccccc2C(=O)Nc2ccc(F)cc2)cc1	-9%	-9%	0%	0%	-100*
COc1c(CO)cc(CO)cc(CO)c1=O	nt	-17%	nt	nt	nt
CN(C)C(=O)CCSC(SCCC(=O)O)c1cccc(/C=C/c2ccc3ccc(Cl)cc3n2)c1 (configuration not stated)	nt	35µM*	nt	nt	nt
O=C(NCCS(=O)(=O)c1ccc(Cl)cc1)c1ccc(F)cc1	21µM*	?	4%	-1%	-8
O=C1ON=C(c2ccccc2)/C1=C/c1ccc(O)c(O)c1	?	45µM*	-7%	0%	-1
CC(=O)OCC(NC(=O)C(COCc1ccccc1)NC(=O)OC(C)(C)C)C1OC(n2cc(C)c(=O)[nH]c2=O)C(OC(C)=O)C1OC(C)=O (configuration not stated)	nt	-4%	nt	1%	nt
CCOc1ccc(C2NC(=O)C(C#N)=C(S)N2c2cccc(C)c2)cc1OC (configuration not stated)	-17%	79µM*	-29%	0%	5
O=C(NCCc1ccccc1)c1cccc(Br)n1	nt	-12%	nt	nt	nt
SMILES	PLK1 PBD block	VDR inhibitor	Vif-APOBEC3F blk	Vif-APOBEC3G blk	TSHR antag
NCCc1c(C(=O)O)[nH]c2ccc([N+](=O)[O-])cc12	21µM*	?	-9%	0%	-5
COc1cc2nc(C)sc2cc1SC	24µM*	?	3%	-5%	28
COc1cccc(Cn2c(=O)c(-c3cccs3)nc3cnc(N4CCNCC4)nc32)c1	nt	26%	nt	nt	nt
COc1ccccc1NS(=O)(=O)c1ccc(/C=C/C(=O)O)cc1	-5%	-8%	-2%	7%	-5
CC(=O)Nc1ccc(SCCN2CC[C@@H](C(C)(C)C)CCC2=O)cc1	11µM*	-25%	-8%	-11%	-20
O=[N+]([O-])c1ccc(S(=O)(=O)N2CCSC2c2ccco2)cc1 (configuration not stated)	12µM*	79µM*	2%	-10%	0
NCC(=O)N[C@@H](CCCN=C(N)N)C(=O)NCC(=O)N[C@@H](CC(=O)O)C(=O)N[C@@H](CO)C(=O)O	nt	6%	nt	nt	nt
Cc1cc(C)c(S(=O)(=O)C(C)C)c(=O)[nH]1	24µM*	4%	4%	-1%	19
CCCc1[nH][nH]c(=O)c1C(c1cccc(Cl)c1)C(C#N)C#N (configuration not stated)	11µM*	-25%	-8%	?	-15
O=C1CC(c2ccccc2)CC(O)=C1C=Nc1ccccc1O (configuration not stated)	1%	5%	-4%	-12%	12
CCc1nc(N2CCCCC2)c2oc3ccccc3c2n1	-4%	-3%	-21%	-15%	nt
Cc1cccc(Nc2c([N+](=O)[O-])c(=O)n(C)c3ccccc23)c1	27µM*	?	-10%	0%	8
COc1cc(Cl)ccc1NC(=S)N(CCCN1CCOCC1)Cc1cn(C)c2ccccc12	5.3µM*	?	7%	6%	-7
CC(=O)c1ccc(S(=O)(=O)N2CCNCC2)cc1	15µM*	?	-5%	-1%	-3
O=C/C=C/c1c(-c2ccccc2)cc2oc3ccccc3cc1-2	-12%	35µM*	0%	?	-15
CCCCOC(=O)c1cccc(NC(=O)c2cc3ccccc3o2)c1	nt	1%	-9%	4%	nt
Cc1ccc2oc(-c3ccc(NC(=O)COc4ccccc4)cc3O)nc2c1	nt	nt	nt	1%	nt
CN(C)c1cc(Nc2ccc(O)cc2)c([N+](=O)[O-])c2nonc12	?	-16%	1%	0%	10
O=[N+]([O-])c1ccc(Oc2cccc3cccnc23)c([N+](=O)[O-])c1	?	?	?	10µM*	16
Fc1ccc(Nc2ccnc(-c3ccoc3)n2)cc1	nt	25µM*	nt	nt	nt
CC(=O)NC1=NN(C(C)=O)C2(S1)C(=O)N(C(C)=O)c1ccc(C)cc12 (configuration not stated)	27µM*	?	15%	3%	19
COc1cccc(Nc2ncc3nc(-c4ccccc4)c(=O)n(Cc4cccs4)c3n2)c1	nt	1%	nt	nt	nt

Screening results as filed in PubChem.
